Source: PubChem BioAssay (NCATS)
Values without a mark were called inactive. Inconclusive results are not listed. A call without a number means that no potency is given here. Activity calls are given as the source filed them. Calls follow the shape of the dose curve; as a rule, active = well fitted curve in the direction sought with a large enough effect; inconclusive = small, poorly fitted or top-dose-only effect, or another doubt; inactive = no such curve, though single readings can be large; an effect the other way counts as inactive or inconclusive.

Experiments:
[1] = biological target: Glutathione peroxidase 1 (Homo sapiens) (UniProt P07203); experiment: Primary qHTS Assay for Inhibitors of Recombinant Selenoprotein Glutathione Peroxidase 1 (GPX1) (AID 1845191); also: nearly all actives have a fitted effect of over 65% in size
Sequence of Glutathione peroxidase 1 (Homo sapiens) (P07203 whole entry, looked up): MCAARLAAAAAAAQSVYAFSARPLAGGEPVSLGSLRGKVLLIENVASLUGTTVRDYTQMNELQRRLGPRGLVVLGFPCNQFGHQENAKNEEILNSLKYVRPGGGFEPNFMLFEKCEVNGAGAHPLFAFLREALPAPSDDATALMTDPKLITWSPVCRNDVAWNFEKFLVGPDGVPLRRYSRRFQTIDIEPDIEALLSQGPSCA
Summary of the method: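 NADPH consumption tracked by fluorescence at 340/450 nm between t=0 and t=15 min, room temperature. Final mix: 10 nM GPX1, 100 nM glutathione reductase, 1 mM GSH, 0.5 mM NADPH, 0.5 mM cumene hydroperoxide, 0.01% BSA; 30 min compound–enzyme preincubation.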

[2] = biological target: Phospholipid hydroperoxide glutathione peroxidase GPX4 (Homo sapiens) (UniProt P36969); experiment: Primary qHTS Assay for Inhibitors of Recombinant Selenoprotein Glutathione Peroxidase 4 (GPX4) (AID 1845192); also: nearly all actives have a fitted effect of over 65% in size
Sequence of Phospholipid hydroperoxide glutathione peroxidase GPX4 (Homo sapiens) (P36969 whole entry, looked up): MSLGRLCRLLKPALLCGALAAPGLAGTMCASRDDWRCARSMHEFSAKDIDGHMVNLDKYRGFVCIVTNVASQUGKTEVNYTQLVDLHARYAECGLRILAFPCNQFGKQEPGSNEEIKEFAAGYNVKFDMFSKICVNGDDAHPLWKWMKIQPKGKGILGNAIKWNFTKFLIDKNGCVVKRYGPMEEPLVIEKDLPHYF
Summary of the method: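 NADPH consumption followed by fluorescence at 340/450 nm, t=0 and after 15 min at room temperature. Reaction started with cumene hydroperoxide (0.5 mM final) after 30 min compound–GPX4 preincubation; final 200 nM GPX4, 100 nM GR, 1 mM GSH, 0.5 mM NADPH.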

[3] = biological target: Luciferin 4-monooxygenase (Photinus pyralis) (UniProt P08659); experiment: Primary firefly luciferase (FLuc) qHTS assay for identification of artifact compounds. (AID 1845220); also: nearly all actives have a fitted effect of over 60% in size
Summary of the method: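 Compounds sat 15 min at room temperature with 10 uM luciferin and 10 uM ATP (pH 7.6 Tris acetate). Firefly luciferase (10 nM final) was then added, and luminescence was read 5 min later. Data normalized to no-enzyme and DMSO controls were Hill-fitted.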

[4] = Primary fluorescence-based thiol-reactive (MSTI) qHTS assay for identification of artifact compounds. (AID 1845221); also: nearly all actives have a fitted effect of over 65% in size; also: potency is read from the fitted curve at half-maximal effect
Summary of the method: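 qHTS titration of compound; 4 uM MSTI, PBS pH 7.4, 2% DMSO; 1 h RT, dark; fluorescence 525/598 nm; normalized to Acetyl-MSTI and MSTI; 4-parameter Hill fit.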

[5] = Primary redox qHTS assay for identification of artifact compounds. (AID 1845223)
Summary of the method: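 Redox-cycling detection via DTT (250 uM final) oxidation coupled to Amplex Red (25 uM)/HRP (250 mU/mL) in HBSS. 15 min preincubation plus 30 min after DTT, room temperature. Ex/Em 525/598 nm; 4-parameter Hill fit against DMSO and 10 uM DA3003.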

[6] = test system: Nanoluciferase (engineered Oplophorus gracilirostris luciferase); experiment: Primary Nanoluciferase (NLuc) qHTS assay for identification of artifact compounds. (AID 1845222); also: series mostly up to about 54 µM
Summary of the method: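 Luminescence from secreted NLuc (filtered, 1:55-diluted S16 cell medium) read 5 min after Nano-Glo substrate; compounds preincubated 15 min, RT. Hill fits of inhibition normalized to DMSO and no-enzyme.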

[7] = biological target: Cytochrome P450 3A4 (Homo sapiens) (UniProt P08684); experiment: qHTS for inhibitors of CYP3A4 against the NCATS DSHEA and TCM libraries (AID 1919971);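 also: inhibition lowers luminescence from luciferin made by CYP3A4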
Sequence of Cytochrome P450 3A4 (Homo sapiens) (P08684 whole entry, looked up, canonical isoform): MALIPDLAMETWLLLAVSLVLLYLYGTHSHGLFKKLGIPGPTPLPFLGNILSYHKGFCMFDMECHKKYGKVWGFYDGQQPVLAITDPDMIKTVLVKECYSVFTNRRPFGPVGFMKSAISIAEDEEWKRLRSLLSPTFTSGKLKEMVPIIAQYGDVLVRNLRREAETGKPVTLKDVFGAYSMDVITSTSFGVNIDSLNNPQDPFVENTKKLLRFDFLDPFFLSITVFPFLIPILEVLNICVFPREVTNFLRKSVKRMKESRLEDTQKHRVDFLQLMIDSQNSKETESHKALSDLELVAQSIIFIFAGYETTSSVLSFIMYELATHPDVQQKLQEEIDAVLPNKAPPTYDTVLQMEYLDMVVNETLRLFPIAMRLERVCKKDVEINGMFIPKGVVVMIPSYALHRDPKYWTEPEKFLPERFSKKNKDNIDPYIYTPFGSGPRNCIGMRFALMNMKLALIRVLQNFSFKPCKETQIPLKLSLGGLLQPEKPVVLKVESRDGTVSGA
Summary of the method: (§1)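 Isoform-specific enzyme and substrate levels; enzyme-free wells as background. Reaction: 1x NADPH regenerating system, 30-45 min, room temperature, shielded from light; luminescent detection reagent added, 30 min.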

[8] = biological target: Cytochrome P450 2D6 (Homo sapiens) (UniProt P10635); experiment: qHTS for inhibitors of CYP2D6 against the NCATS DSHEA and TCM libraries (AID 1919972)
Sequence of Cytochrome P450 2D6 (Homo sapiens) (P10635 whole entry, looked up): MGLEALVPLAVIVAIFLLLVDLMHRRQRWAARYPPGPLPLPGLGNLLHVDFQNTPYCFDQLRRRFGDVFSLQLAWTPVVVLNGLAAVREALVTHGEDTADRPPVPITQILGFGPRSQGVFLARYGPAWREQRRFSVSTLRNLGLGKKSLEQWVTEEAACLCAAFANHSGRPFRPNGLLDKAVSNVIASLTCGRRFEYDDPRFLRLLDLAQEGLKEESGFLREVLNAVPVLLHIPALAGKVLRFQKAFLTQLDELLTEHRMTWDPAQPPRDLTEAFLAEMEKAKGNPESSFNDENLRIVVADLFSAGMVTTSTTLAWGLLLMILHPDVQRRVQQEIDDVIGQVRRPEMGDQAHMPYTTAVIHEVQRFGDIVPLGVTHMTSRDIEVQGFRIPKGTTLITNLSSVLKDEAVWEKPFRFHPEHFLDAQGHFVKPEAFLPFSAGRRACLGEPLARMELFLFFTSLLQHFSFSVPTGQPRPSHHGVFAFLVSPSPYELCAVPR
Summary of the method: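 qHTS, concentration–response format with most substances from 19.5 nM. CYP2D6 + pro-luciferin substrate, 15 min with compound, then 1x NADPH regen, 30–45 min RT dark. Glo detection 30 min, luminescence. Quinidine control.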

[9] = biological target: Cytochrome P450 2C9 (Homo sapiens) (UniProt P11712); experiment: qHTS for inhibitors of CYP2C9 against the NCATS DSHEA and TCM libraries (AID 1919973);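 also: luminogenic pro-luciferin CYP2C9 substrate turned into luciferin with NADPH regeneration; series mostly up to about 34 µM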
Sequence of Cytochrome P450 2C9 (Homo sapiens) (P11712 whole entry, looked up): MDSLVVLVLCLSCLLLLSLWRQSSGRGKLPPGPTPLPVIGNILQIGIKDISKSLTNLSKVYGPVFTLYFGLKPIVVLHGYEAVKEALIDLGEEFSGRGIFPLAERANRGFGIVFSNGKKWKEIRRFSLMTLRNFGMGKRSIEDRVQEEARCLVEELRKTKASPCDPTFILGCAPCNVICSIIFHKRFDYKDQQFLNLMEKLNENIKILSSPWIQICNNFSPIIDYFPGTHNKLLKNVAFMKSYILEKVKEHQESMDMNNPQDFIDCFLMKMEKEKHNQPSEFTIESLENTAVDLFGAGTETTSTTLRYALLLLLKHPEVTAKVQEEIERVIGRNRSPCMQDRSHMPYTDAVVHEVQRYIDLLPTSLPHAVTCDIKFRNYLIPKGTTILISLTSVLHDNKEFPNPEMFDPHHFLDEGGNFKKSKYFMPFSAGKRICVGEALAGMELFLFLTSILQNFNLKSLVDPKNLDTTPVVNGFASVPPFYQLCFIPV
Summary of the method: as §1

COC(=O)CC(O)C1OC(c2ccccc2)C(O)C1O (configuration not stated)
Potency [1]: inactive | Potency [2]: inactive | Potency [3]: inactive | Potency [4]: 8.44 µM (active) | Potency [5]: inactive

C[C@@H]1C[C@@H]([C@@H](O)C(C)(C)O)O[C@H]2C[C@@]3(C)C(=C12)C[C@H](O)[C@H]1[C@@]2(C)CCC(=O)C(C)(C)C2CC[C@@]13C (some centres not stated)
Potency [1]: inactive | Potency [2]: inactive | Potency [3]: inactive | Potency [4]: inactive | Potency [5]: inactive

Nc1nc2c(ncn2[C@@H]2O[C@@H]3COP(=O)(O)O[C@H]3[C@H]2O)c(=O)[nH]1
Potency [1]: inactive | Potency [2]: inactive | Potency [3]: inactive | Potency [4]: inactive | Potency [6]: inactive | Potency [5]: inactive

COc1cc(/C=C/C(=O)OC[C@H]2O[C@@](CO)(O[C@H]3O[C@H](CO)[C@@H](O)[C@H](O)[C@H]3O)[C@@H](OC(=O)/C=C/c3ccc(O)c(OC)c3)[C@@H]2O)ccc1O
Potency [1]: inactive | Potency [2]: inactive | Potency [3]: inactive | Potency [4]: 3.54 µM (active) | Potency [6]: inactive | Potency [5]: inactive

C[C@H](NC(=O)CCc1nc2ccccc2c(=O)[nH]1)c1ccccc1
Potency [1]: inactive | Potency [2]: inactive | Potency [3]: inactive | Potency [4]: inactive | Potency [5]: inactive

CC12CCC3c4ccc(OC5OC(C(=O)O)C(O)C(O)C5O)cc4CCC3C1CCC2O (configuration not stated)
Potency [1]: inactive | Potency [2]: inactive | Potency [3]: inactive | Potency [4]: inactive | Potency [5]: inactive

OC[C@H]1O[C@@H](OC[C@H]2O[C@@H](OC/C=C/c3ccccc3)[C@H](O)[C@@H](O)[C@@H]2O)[C@@H](O)[C@@H]1O
Potency [1]: inactive | Potency [2]: inactive | Potency [3]: inactive | Potency [4]: 10.3 µM (active) | Potency [6]: inactive | Potency [5]: inactive | outcome [7]: inactive | outcome [8]: inactive | outcome [9]: inactive

FC(F)(F)c1cc(-c2ncn(/C=C\c3nnco3)n2)cc(C(F)(F)F)c1
Potency [1]: inactive | Potency [2]: inactive | Potency [3]: inactive | Potency [4]: inactive | Potency [5]: inactive

CC12CCC(C(OC3OC(COC4OCC(O)(CO)C4O)C(O)C(O)C3O)C1)C(C)(C)O2 (configuration not stated)
Potency [1]: inactive | Potency [2]: inactive | Potency [3]: inactive | Potency [4]: inactive | Potency [6]: inactive | Potency [5]: inactive

CC(C)(C)NC(=O)[C@@H](c1cccnc1)N(C(=O)c1ccco1)c1ccc(C(C)(C)C)cc1
Potency [1]: inactive | Potency [2]: inactive | Potency [3]: inactive | Potency [4]: inactive | Potency [5]: inactive

CC1=CC(=O)CC(C)(CO)C1(O)/C=C/C(C)O[C@@H]1O[C@H](CO)[C@@H](O)[C@H](O)[C@H]1O (some centres not stated)
Potency [1]: inactive | Potency [2]: inactive | Potency [3]: inactive | Potency [4]: 10.3 µM (active) | Potency [5]: inactive

Cc1cc(C)c(CNC(=O)c2cc(-c3ccc(CN4CCOCC4)cc3)cc3c2cnn3C2CCCC2)c(=O)[nH]1
Potency [1]: inactive | Potency [2]: inactive | Potency [3]: inactive | Potency [4]: inactive | Potency [5]: inactive

CCCC(=O)C1CCN(c2ncnc3c2CN(C(=O)c2ccc(-c4ccccc4)cc2)CC3)CC1
Potency [1]: inactive | Potency [2]: inactive | Potency [3]: inactive | Potency [4]: inactive | Potency [5]: inactive

O=C(CN1C(=O)C2(CCCC2)NCC1c1cc(F)cc(F)c1)Nc1ccc2c(c1)CC1(C2)C(=O)Nc2ncccc21 (configuration not stated)
Potency [1]: inactive | Potency [2]: inactive | Potency [3]: inactive | Potency [4]: inactive | Potency [5]: inactive

COC(=O)c1cc(OC)c(O[C@@H]2O[C@@H](C)[C@H](O)[C@@H](O)[C@H]2O)c(OC)c1
Potency [1]: inactive | Potency [2]: inactive | Potency [3]: inactive | Potency [4]: inactive | Potency [5]: inactive

CC(C)=CCC[C@](C)(O)[C@H]1CC[C@]2(C)[C@@H]1[C@H](O)CC1[C@@]3(C)CC[C@H](O)C(C)(C)[C@@H]3[C@@H](O[C@@H]3O[C@H](CO)[C@@H](O)[C@H](O)[C@H]3O[C@@H]3O[C@H](CO)[C@@H](O)[C@H](O)[C@H]3O)C[C@]12C (some centres not stated)
Potency [1]: inactive | Potency [2]: inactive | Potency [3]: inactive | Potency [4]: inactive | Potency [6]: inactive | Potency [5]: inactive | outcome [7]: inactive | outcome [8]: inactive | outcome [9]: inactive

Cc1nc(C)c(-c2ccc(C3CCC(CC(=O)O)CC3)cc2)nc1C(N)=O (configuration not stated)
Potency [1]: inactive | Potency [2]: inactive | Potency [3]: inactive | Potency [4]: inactive | Potency [5]: inactive

COc1cc(Br)c(S(=O)(=O)Nc2ccc(C(F)(F)F)c(O[C@@H]3CCN(C)C3)c2)cc1OC
Potency [1]: inactive | Potency [2]: inactive | Potency [3]: inactive | Potency [4]: inactive | Potency [5]: inactive

C[C@@]12CC[C@@H]3[C@@](CC[C@H]4[C@@]3(C)CCC[C@@]4(C)C(=O)O)(CC1=O)C2
Potency [1]: inactive | Potency [2]: inactive | Potency [3]: inactive | Potency [4]: inactive | Potency [6]: inactive | Potency [5]: inactive | outcome [8]: inactive

O=C(CCCCN1CCOCC1)Nc1ccc(-c2cccnc2)cc1
Potency [1]: inactive | Potency [2]: inactive | Potency [3]: inactive | Potency [4]: inactive | Potency [5]: inactive

CC(=O)O[C@@H]1CC(C)=C2[C@H]1[C@H](C)CC[C@H]2/C=C(\C)C(=O)O
Potency [1]: inactive | Potency [2]: inactive | Potency [3]: inactive | Potency [6]: inactive
